Several values for one entry are separate records, joined by “and”; a condition that tells them apart may be missing. Equal values may be shown once. The panel holds about 83,000 compounds, 20% with a hit somewhere; the sample as a whole holds those more often.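 A percent growth of 40 corresponds to 60% growth inhibition; 0 means no net growth; -100 means all cells died. Active threshold: below 10.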 Activity calls are given as the source filed them.

The test has as its system UACC-62 melanoma. Put plainly: NCI-60 one-dose screen, 48 h (100 = growth as untreated, 0 = no growth, -100 = all killed). Conditions: 10 µM unless noted.
For the molecule `COc1ccc2ccccc2c1/C=N/N1CCCCC1`, the growth was 89.1% (inactive).
Turning to `O=C(Nc1cccc(-n2ccc3c(NC(=O)c4ccccc4)nccc32)c1)c1ccc(Cl)c(C(F)(F)F)c1`, the growth was 5.48% (active) and 54.1% (inactive).
In the case of `CCOc1ccc(Nc2c3ccccc3nc3ccccc23)cc1`, the growth is 84.8% (inactive) and 18.9% (inactive) and 31.8% (inactive).
`CCOc1ccc2cc(-c3nn(CC4CCN(C)CC4)c4ncnc(N)c34)ccc2c1`: the growth was -24.5% (active).
To `C[N+](C)(C)CN1C(=O)c2ccccc2C1=O` belongs 101% (inactive); to `S=C(S)N1CCCC1`, 90.9% (inactive) and 105% (inactive); to `O=C1C2=C(C(=O)c3ccccc31)C(O)(S(=O)(=O)O)C(O)(S(=O)(=O)O)C1N=CC=CC21` (stereo not drawn), 51.3% (inactive) and 45.6% (inactive).
The same measure for `Cc1cc(O)c2c(c1)C(=O)c1cc(O)cc(O)c1C2=O`: 60.7% (inactive) and 83.6% (inactive); for `CCN(CC)CCC(CNc1ccnc2cc(Cl)ccc12)c1ccc(OC)cc1` (stereo not drawn): 45.3% (inactive) and 51.9% (inactive).
In the case of `O=[N+]([O-])c1ccc2nc3c4ccccc4c4ccccc4c3nc2c1`, the growth was 86.7% (inactive).
`COc1cc2nc(N3CCC[C@@H](NC(=O)C4COc5ccccc5O4)C3)nc(N)c2cc1OC` (stereo partly drawn): the growth is 103% (inactive) and 104% (inactive).
Turning to `NC(=S)NN=C1CCC(C2CCCCC2)CC1` (stereo not drawn), the growth was 79.6% (inactive) and 88.3% (inactive).
Take `CCOC(=O)c1sc(N)nc1-c1ccccc1`: the growth is 112% (inactive).

These data come from PubChem BioAssay (NCI).
